# According to PubChem BioAssay (EPA / NIEHS):
# The source made the active and inactive calls. How the source made its calls: active means hit-call score of the fitted dose curve at least 0.9, where 1 is the maximum; inactive means score below 0.9.
# Test: APR_HepG2_p53Act_1hr: Apredica 1-hour HepG2 Assay for p53 Activation (AID 2282671)
# Conditions: high-content imaging, actives raise or lower the signal
# Description: APR_HepG2_1hr is a cell-based, multiplexed-readout assay that uses HepG2, a human liver cell line, with measurements taken at 1 hour after chemical dosing in a 384-well plate.APR_HepG2_p53Act_1hr is one of 10 assay component(s) measured or calculated from the APR_HepG2_1hr assay. It is designed to make measurements of dna content, a form of viability reporter, as detected with fluorescence intensity signals by HCS Fluorescent Imaging technology.Data from the assay component APR_HepG2_p53Act_1hr was analyzed into 1 assay endpoint. This assay endpoint, APR_HepG2_p53Act_1hr, was analyzed with bidirectional fitting relative to DMSO as the negative control and baseline of activity. Using a type of viability reporter, measures of protein for gain or loss-of-signal activity can be used to understand the signaling at the pathway-level as they relate to the gene TP53. Furthermore, this assay endpoint can be referred to as a primary readout, because this assay has produced multiple assay endpoints where this one serves a signaling function. To generalize the intended target to other relatable targets, this assay endpoint is annotated to the dna binding intended target family, where the subfamily is tumor suppressor.
# Cells were treated with dimethyl sulfoxide (DMSO) as a solvent control at a final concentration of 0.5% v/v or with compounds in DMSO with a resulting final DMSO concentration of 0.5% v/v. Compound treatment was done at concentrations of 0.39, 0.78, 1.56, 3.12, 6.24, 12.5, 25, 50, 100, and 200 uM in duplicate on each plate. Cells were treated with compounds for 1, 24, or 72 hr. Carbonyl […] m-chloro-phenylhydrazone (CCCP) and taxol were used as positive controls for mitochondrial function and cytoskeletal stability, respectively; DMSO served as the negative control for this experiment. Cells were fixed by the direct addition of 50 uL formaldehyde in Hank's Balanced Salt Solution (HBSS) to a final concentration of 3.7%. After incubation in the fixation medium for 30 min at room temperature (293-298 K), cells were rinsed twice with HBSS and treated with cell permeabilization buffer (16 uL of 0.5% Triton X-100) for 10 min at room temperature (293-298 K) before labeling. For mitochondrial membrane potential and mitochondrial measurements, pre-fixed cells were incubated with 50 uL of MitoTracker Red CMXRos (Invitrogen) at a concentration of 250 nM for 30 min before fixation. In the remaining cases, post-fixed cells were labeled by incubation with a multiplexed mixture of primary antibodies in HBSS for 60 min at room temperature (293-298 K) to detect immunoreactivity of c-Jun (1:500), phospho-histone H3 (1:100), phospho-histone H2A.x (1:200), p53 (1:400), alpha-tubulin (1:200) and Hoechst 33342 (2 ug/mL). Cells were labeled for multiplexed imaging on two separate plates: a) Hoechst 33342, MitoTracker Red, phospho-histone H3, and alpha-tubulin, and b) Hoechst 33342, phospho-histone H2A.x, and c-Jun. A final rinse with HBSS (50 uL) was performed before analysis. The primary and secondary antibodies for the proteins were phospho-histone H3 (rabbit anti-phospho-histone H3 and FITC-donkey anti-rabbit IgG), phospho-histone H2A.x (mouse anti-phospho-histone H2A.x and FITC-donkey anti-mouse IgG), c-Jun (rabbit anti-phospho-c-Jun and Cy3-donkey anti-rabbit IgG), p53 (sheep anti-p53 and Cy5-donkey anti-sheep IgG), alpha-tubulin (mouse anti-alpha-tubulin and Cy5-donkey anti-mouse IgG). These antibodies are available as the CellCiphr HepG2 assay kit (Millipore).Digital images of each well were captured using a Cellomics ArrayScan VTI (Thermo Scientific Cellomics) (0.8 NA objective, 0.63x optical coupler, and XF-93 filter set) at 20x magnification. The images were acquired using the autofocus feature of the ArrayScan instrument, which entails the following steps. First, the camera focuses on channel 1 (Hoechst 33342), where nuclei are identified. Second, a Z offset of 1 um is used for capturing mitochondria (MitoTracker Red). […]
row,Structure (SMILES),outcome
1,O=P(O)(O)CCCl,inactive
2,CC(C)N1C(=O)N(c2ccccc2)CSC1=NC(C)(C)C,inactive
3,COc1cc(OC)nc(NC(=O)NS(=O)(=O)c2ncccc2OCC(F)(F)F)n1,inactive
4,Cc1cc(C)nc(Nc2ccccc2)n1,inactive
5,CCCN(CC)CC1COC2(CCC(C(C)(C)C)CC2)O1 (stereo not given),inactive
6,CCOc1nc(F)cc2nc(S(=O)(=O)Nc3c(Cl)cccc3Cl)nn12,inactive
7,O=C1C2CC=CCC2C(=O)N1SC(Cl)(Cl)Cl (stereo not given),inactive
8,COP(=O)(OC)O/C(C)=C/C(=O)N(C)C,inactive
9,CS(=O)(=O)c1ccc(C(=O)C2C(=O)CCCC2=O)c([N+](=O)[O-])c1,inactive
10,CCOP(=O)(OCC)Oc1nc(Cl)c(Cl)cc1Cl,inactive
11,COc1ccc(-c2ccccc2)cc1NNC(=O)OC(C)C,inactive
12,CC(C)NC(=O)N1CC(=O)N(c2cc(Cl)cc(Cl)c2)C1=O,inactive
13,CC(C)C1(C)N=C(c2ncccc2C(=O)O)NC1=O (stereo not given),inactive
14,CC1(C)CCC(=Cc2ccc(Cl)cc2)C1(O)Cn1cncn1 (stereo not given),inactive
15,C=CCOC(=O)C(C)(C)OC(=O)c1cc(-n2c(=O)cc(C(F)(F)F)n(C)c2=O)ccc1Cl,inactive
16,CCOP(=S)(OCC)Oc1nc(Cl)n(C(C)C)n1,inactive
17,CCC(C)n1c(=O)[nH]c(C)c(Br)c1=O (stereo not given),inactive
18,CSC(=O)c1c(C(F)F)nc(C(F)(F)F)c(C(=O)SC)c1CC(C)C,inactive
19,CC1(C)CON(Cc2ccccc2Cl)C1=O,inactive
20,COc1cc(Cl)c(OC)cc1Cl,inactive

row,Structure (SMILES),outcome
1,CCCC(=NOCC)C1=C(O)CC(CC(C)SCC)CC1=O (stereo not given),inactive
2,CS(=O)(=O)c1cc(C(F)(F)F)ccc1C(=O)c1cnoc1C1CC1,inactive
3,COCC(=O)N(c1c(C)cccc1C)C(C)C(=O)OC (stereo not given),inactive
4,Cc1ccc(N=CN(C)C=Nc2ccc(C)cc2C)c(C)c1,inactive
5,CNC(=O)N(C)c1nnc(C(C)(C)C)s1,inactive
6,N#Cc1c[nH]cc1-c1cccc2c1OC(F)(F)O2,inactive
7,CNC(=O)Oc1cccc2ccccc12,inactive
8,Nc1cnn(-c2ccccc2)c(=O)c1Cl,inactive
9,CN/C(=N\[N+](=O)[O-])NCc1cnc(Cl)s1,inactive
10,CC(C)Oc1cccc(NC(=O)c2ccccc2C(F)(F)F)c1,inactive
11,Cc1cnc(C2=NC(C)(C(C)C)C(=O)N2)c(C(=O)O)c1 (stereo not given),inactive
12,CC(C)Nc1nc(Cl)nc(NC(C)C)n1,inactive
13,CCN(CC)C(=O)C(C)Oc1cccc2ccccc12 (stereo not given),inactive
14,COC(=O)N(C(=O)N1CO[C@@]2(C(=O)OC)Cc3cc(Cl)ccc3C2=N1)c1ccc(OC(F)(F)F)cc1,inactive
15,CCOC(=O)C(C)OC(=O)c1cc(Oc2ccc(C(F)(F)F)cc2Cl)ccc1[N+](=O)[O-] (stereo not given),inactive
16,COC(=O)NC(=S)Nc1ccccc1NC(=S)NC(=O)OC,inactive
17,CCCCC(C#N)(Cn1cncn1)c1ccc(Cl)cc1 (stereo not given),inactive
18,N#CN=C1SCCN1Cc1ccc(Cl)nc1,inactive
19,Cn1c(-c2ccccc2)cc(-c2ccccc2)[n+]1C,inactive
20,COC(=O)c1c(C(F)F)nc(C(F)(F)F)c(C2=NCCS2)c1CC(C)C,inactive
